Compound activity deposited in PubChem by National Center for Advancing Translational Sciences (NCATS).
Sfp inh: qHTS Assay for Inhibitors of Bacillus subtilis Sfp phosphopantetheinyl transferase (PPTase). Biochemical Sfp PPTase activity, qHTS. Potency, µM, without a hit: largest response in the series, negative = inhibition, hits mostly inhibitors. hit rate 3.5% among 310,000;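 also: the enzyme is Sfp with the accession as filed and its product quenches rhodamine fluorescence; potency is read from the fitted curve at half-maximal effect; 0% = enzyme reaction without inhibitor and -100% = no enzyme wells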
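Compounds were incubated with enzyme (final 15 nM) for 15 min at room temperature before substrate addition started the reaction. Fluorescence at 525 nm excitation, 598 nm emission was recorded immediately and after 30 minutes.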
Giardia killer: Small Molecules that selectively kill Giardia lamblia: qHTS | activity change, % at 7.66 µM, hits read low | hit rate 0.15% among 340,000 | Giardia lamblia trophozoite viability | AID 540267, 2011; in the data active = activity change below about -80%; inconclusive = between about -30% and that limit;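 also: parasites exposed to compound for two days anaerobically before the ATP read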
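Compounds were tested on trophozoites seeded at 100 cells/well and held 48 hrs at 37 deg C anaerobically. An ATP-based luminescent kit measured the remaining live cells.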
ELG1 DNA repair: qHTS screen for small molecules that inhibit ELG1-dependent DNA repair in human embryonic kidney (HEK293T) cells expressing luciferase-tagged ELG1. HEK293T ELG1-luciferase reporter, luminescence, 16 h; DNA damage induced by 5-fluorouridine. Potency, µM (highest dose often 46.1 µM), without a hit: at the top dose activity change, negative = inhibition, most hits filed as inhibitors. hit rate 2.3% among 330,000. AID 504467, 2011; also: potency is read from the fitted curve at half-maximal effect; nearly all actives have a fitted effect of over 55% in size
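DMSO vehicle served as the neutral condition. Each well held 2,000 cells given 5-fluorouridine plus compound; after 16 hr at 37 °C/5% CO2, ONE-Glo was added and luciferase measured 30 min later.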
FBPA coupling cs: qHTS Assay for Inhibitors of Fructose-1,6-bisphosphate Aldolase from Giardia Lamblia: Coupling assay counterscreen. coupling enzyme system counterscreen, AmpLite Red fluorescence. activity change, negative = inhibition, % at 58.2 µM, hits read low. hit rate 0.67% among 290,000. AID 2472, 2010; in the data active = activity change below about -30%
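First, compound is pin-transferred into glyceraldehyde-3-phosphate coupling-enzyme reagent at 57.5 uM final and held 10 min at RT. Next, substrate, coupling system and AmpLite Red are added. After 20 min RT, fluorescence (525/598 nm) is read.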
* hit, by the source's call; u = inconclusive; x = not tested or not shown. In the library only some 5.5% were active in any assay of this set; here they are far more common. Unless noted, calls follow the shape of the dose curve; as a rule, active = well fitted curve in the direction sought with a large enough effect; inconclusive = small, poorly fitted or top-dose-only effect, or another doubt; inactive = no such curve, though single readings can be large; an effect the other way counts as inactive or inconclusive. Unless noted, % is scaled to controls: 0 for no effect and ±100 for the full control effect.

SMILES	Sfp inh	Giardia killer	ELG1 DNA repair	FBPA coupling cs
C/C=C/Cn1c(Br)nc2c1c(=O)[nH]c(=O)n2C	7%	1	14%	-1
COc1ccc(S(=O)(=O)c2cnc3ccc(OC)cc3c2N2CCC3(CC2)OCCO3)cc1	-5%	-4	23µM*	0
O=C(O)c1ccc2c(c1)C(=O)/C(=C\c1ccco1)C2=O	22µM*	u	-4%	1
CC(=O)c1ccc[n+](CC(=O)NC(C)c2ccccc2)c1 (stereo not given)	6%	-11	0%	-1
COc1ccc(C(NC(=O)/C=C/c2ccco2)c2ccc(OC)c(OC)c2)cc1OC	20µM*	-10	2%	9
Cc1sc(NC(=O)CSc2nnc(CCNC(=O)c3cccs3)n2C)nc1-c1ccccc1	15%	2	16µM*	2
CCC(C)NC(=O)CSc1ccc(NC(C)=O)cc1 (stereo not given)	21%	-14	0%	2
CCOC(=O)N/N=C\c1ccc([N+](=O)[O-])s1	-19%	-99*	21µM*	1
CCCCN(C(=O)C1CC(=O)N(CCc2ccc(OC)c(OC)c2)C1)c1c(N)n(CCCC)c(=O)[nH]c1=O (stereo not given)	x	-24	2%	x
COc1ccc(Nc2nc(NCC3CCCO3)c3ccccc3n2)c(OC)c1 (stereo not given)	15%	3	13µM*	-1
CCC1S/C(=N/C(=O)NC2CCCCC2)NC1=O (stereo not given)	10%	-15	u	0
COc1ccccc1-c1nc2cc3ccccc3cc2nc1-c1ccccc1OC	0%	-4	21µM*	-28
C=CCN(CC=C)C(=S)Nc1ccc2nsnc2c1	13µM*	20	-13%	-54*
COC(=O)c1cc(S(=O)(=O)N2CCN(C(=O)c3ccco3)CC2)cn1C	19%	48	13%	x
O=C(COC(=O)c1nc(Cl)c(Cl)c(Cl)c1Cl)NCc1ccccc1	x	8	u	x
CN(C)CCCN1C(=O)c2cccc3cccc(c23)C1=O	15%	7	-30%	0
O=C(COc1cccc2c1CCN(Cc1ccc(Br)cc1)C2=O)N1CCOCC1	-3%	-13	7.3µM*	-3
CC(C)C(=O)Nc1ccc(NC(=S)NC(=O)c2ccccc2F)cc1	19%	-16	-9%	-2
Cc1cc(=O)[nH]c(SCC(=O)Nc2nc3ccccc3s2)n1	79µM*	u	6%	-2
CC(=O)c1ccc(NC(=O)CC2Nc3cccc4cccc(c34)NC2=O)cc1 (stereo not given)	50µM*	4	21µM*	-31*
CC1CCCC(C)N1CC(O)Cn1c2ccccc2c2ccccc21 (stereo not given)	17%	17	-6%	0
COc1ccc(C)cc1S(=O)(=O)N1CCN(C(=O)c2ncoc2-c2ccccc2C)CC1	5%	-6	4%	0
CC(=O)c1ccc(NC(=O)CSc2nc(Nc3ccccc3)nc(N3CCOCC3)n2)cc1	11%	11	5.8µM*	x
CCc1nnc(NC(=O)c2cccc(C(=O)Nc3nnc(CC)s3)n2)s1	22%	-4	13µM*	-1
O=C(Nc1cccc(S(=O)(=O)N2CCCCCC2)c1)c1ccc(Cl)nc1	x	-14	21µM*	x
O=C1C(=O)N(CCCO)C(c2ccc(Br)cc2)/C1=C(\O)c1ccc(Br)cc1 (stereo not given)	29%	7	2%	10
CN(CCCN1CCOCC1)C(=O)c1ccc2nc(Cc3cccc(Cl)c3)oc2c1	-5%	23	15µM*	x
COc1ccc2c(c1)nc(SCC(=O)C(C)(C)C)n2C	56µM*	1	u	2
Cc1cc(N/N=C/c2ccccc2[N+](=O)[O-])nc(-n2nc(C)cc2C)n1	6%	-8	13µM*	-1
CCc1nnc(NC(=O)CN2CCN(C3CCCCC3)CC2)s1	89µM*	1	u	-2
